Bioassay records: PubChem, several laboratories
Compounds with a hit are over-represented: about 4.6% of the library has one in this group of screens.
tim23-1 inh = growth inhibitors of tim23-1 mutant yeast, primary screen, luminescence, uHTS | S. cerevisiae tim23-1 growth, BacTiter-Glo luminescence, 24 h | inhibition, % at 20 µM | hit rate 1.3% among 330,000 | AID 463212, 2010;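 active = growth inhibition of the mutant yeast at or above 50%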;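 also: temperature-sensitive mutant grown at 25 °C; plate controls were DMSO-treated mutant yeast for no effect and medium wells lacking yeast for full effect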
TIM10 inh = growth inhibitors of isogenic TIM10 control yeast, primary screen, counter-screen for tim10-1 yeast inhibitor project, luminescence, uHTS; inhibition, % at 10 µM; S. cerevisiae TIM10 strain growth, BacTiter-Glo luminescence, 24 h; hit rate 1.4% among 330,000;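 active = inhibition of 40% or more at the single tested concentration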;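 also: wild-type TIM10 isogenic control strain grown at permissive 25 °C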
SKKanGAS inh = S. pyogenes SKKanGAS growth inhibitors in kanamycin, primary screen, streptokinase expression inhibitor project, SKKanGAS strain, BacTiter-Glo luminescence; 6 h; hit rate 1.3% among 300,000; inhibition, % at 7.5 µM; AID 1662, 2009;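 active = mean replicate score, as percent of positive control median, at least 50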;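 also: strain carries kanamycin resistance gene driven by streptokinase promoter and grows in 40 µg/ml kanamycin; loss of luminescence reflects streptokinase promoter inhibition or plain growth inhibition; 0% = median of DMSO wells and 100% = positive control at its reference dose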
tim10-1 inh = growth inhibitors of tim10-1 mutant yeast, primary screen, luminescence, uHTS; hit rate 2.2% among 330,000; inhibition, % at 20 µM; S. cerevisiae tim10-1 ts strain growth, BacTiter-Glo, 24 h;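 active = inhibition of at least 40%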;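 also: mutant grown at 25 °C; 0% = DMSO wells with yeast and 100% = wells holding no yeast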
NALP3 yeast inh = NALP3 inflammasome inhibitors in reconstituted yeast, primary screen, luminescence, uHTS | Yeast reconstituted NLRP3/ASC/caspase-1, beta-gal luminescence, 24 h | inhibition, % at 10 µM | hit rate 0.39% among 330,000 | AID 2825, 2010;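 active = inhibition of 50% or more; inactive = inhibition below 50%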;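 also: plate controls were induced DMSO wells for no effect and uninduced yeast grown without galactose for full effect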
TIM10 conf = growth inhibitors of wild-type TIM10 yeast, confirmation, counter-screen for tim10-1 synthetic lethality project, single concentration, luminescence, S. cerevisiae | S. cerevisiae tim10 strain growth, BacTiter-Glo luminescence, 24 h | shares compounds with TIM10 inh | inhibition, % at 10 µM | AID 463215, 2010 | hit rate 63% among 4,600;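 active = inhibition of yeast growth at or above a set limit in either of two replicates at 10 µM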;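 also: this counterscreen used the strain with wild-type TIM10; 0% = yeast with DMSO and 100% = medium wells lacking yeast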
Starred values were filed as active, the others as inactive.

How did COc1cc(-c2nnc(SCC3(c4ccccc4)OCCO3)o2)cc(OC)c1OC do in these assays?
tim23-1 inh: 2; TIM10 inh: 10; SKKanGAS inh: 5; tim10-1 inh: 2; NALP3 yeast inh: 4

Results for O=C(CCl)N(CCc1ccccc1)CCc1ccccc1 ?
tim23-1 inh: 49; TIM10 inh: -35; SKKanGAS inh: 19; tim10-1 inh: -78; NALP3 yeast inh: -2

What do the screens show for `CN1CCCC2(CCCN(Cc3nc(Cc4cccc(C(F)(F)F)c4)no3)C2)C1` (centres undefined)?
tim23-1 inh: 20; TIM10 inh: -1; SKKanGAS inh: -1; tim10-1 inh: 7; NALP3 yeast inh: 9

Results for CC1CCCCC1NC(=O)c1cc(S(=O)(=O)N2CCOCC2)ccc1Cl (centres undefined) ?
tim23-1 inh: 21; TIM10 inh: 3; tim10-1 inh: 11; NALP3 yeast inh: 11

Results for Clc1c(CSc2nc3ccccc3o2)nc2ccccn12 ?
tim23-1 inh: 19; TIM10 inh: 43*; SKKanGAS inh: 24; tim10-1 inh: 12; NALP3 yeast inh: 35; TIM10 conf: -26

Results for O=C(Nc1cc(Oc2ccc(Cl)cc2)cc([N+](=O)[O-])c1)c1ccco1 ?
tim23-1 inh: 40; TIM10 inh: 65*; SKKanGAS inh: 12; tim10-1 inh: 32; NALP3 yeast inh: 32; TIM10 conf: -13

Results for Cc1cccc(NC2=C(NC(=O)c3ccccc3)C(=O)c3ccccc3C2=O)c1 ?
tim23-1 inh: 50; TIM10 inh: 36; SKKanGAS inh: 26; tim10-1 inh: 20; NALP3 yeast inh: 22

Results for COc1ccccc1Nc1nc(N)nc(CSC(=S)N2CCCCC2)n1 ?
tim23-1 inh: 30; TIM10 inh: 11; SKKanGAS inh: 12; tim10-1 inh: 17; NALP3 yeast inh: -12

How did S=C(Nc1cccc(Br)c1)c1ccccc1 do in these assays?
tim23-1 inh: 45; TIM10 inh: 43*; SKKanGAS inh: -23; tim10-1 inh: 38; NALP3 yeast inh: 38; TIM10 conf: 44*

What do the screens show for `Cc1cc(NC(=O)CCC(=O)N(CC(=O)NCC2CCCO2)c2ccc(F)c(Cl)c2)no1` (centres undefined)?
tim23-1 inh: 15; TIM10 inh: -10; SKKanGAS inh: 1; tim10-1 inh: 5; NALP3 yeast inh: -8

Results for O=C(CN1CCN(c2nc(-c3ccc(Cl)cc3)cs2)CC1)NCc1ccco1 ?
tim23-1 inh: 23; TIM10 inh: 42*; SKKanGAS inh: 4; tim10-1 inh: 20; NALP3 yeast inh: 10; TIM10 conf: 29*

How did C=CCN=c1scc(-c2ccccc2)n1/N=C/c1ccccn1 do in these assays?
tim23-1 inh: 45; TIM10 inh: 48*; SKKanGAS inh: -6; tim10-1 inh: 28; NALP3 yeast inh: 20; TIM10 conf: 43*

How did Cc1ccc(C(=O)Nc2ccc3c(c2)nc2n3CCSC2)cc1 do in these assays?
tim23-1 inh: 42; TIM10 inh: 63*; SKKanGAS inh: -2; tim10-1 inh: 26; NALP3 yeast inh: 19; TIM10 conf: 65*

Results for O=C(NC(=S)Nc1ccccn1)c1cc(-c2ccccc2)nc2ccccc12 ?
tim23-1 inh: 41; TIM10 inh: 47*; SKKanGAS inh: 11; tim10-1 inh: 36; NALP3 yeast inh: 20; TIM10 conf: 6

What do the screens show for `CC(C)Nc1nnc(SC(C)C(=O)Nc2ccc(Cl)cn2)s1` (centres undefined)?
tim23-1 inh: 27; TIM10 inh: 10; SKKanGAS inh: 4; tim10-1 inh: 2; NALP3 yeast inh: 4

Results for COc1ccc(NC(=O)[C@@H]2CCCN2S(=O)(=O)c2ccccc2F)cc1S(=O)(=O)N1CCCCC1 ?
tim23-1 inh: -3; TIM10 inh: 1; tim10-1 inh: 5; NALP3 yeast inh: -6

Results for O=C1CC(N2CCN(c3ccccn3)CC2)C(=O)N1CC(c1ccccc1)c1ccccc1 (centres undefined) ?
tim23-1 inh: 15; TIM10 inh: 42*; SKKanGAS inh: -2; tim10-1 inh: 26; NALP3 yeast inh: 4; TIM10 conf: 31

Results for CN(Cc1ccccc1)C(=O)c1cn(C)c2ccc(S(=O)(=O)N3CCCC3)cc2c1=O ?
tim23-1 inh: -14; TIM10 inh: -3; SKKanGAS inh: -5; tim10-1 inh: 0; NALP3 yeast inh: 4

How did Cc1scc(C(=O)N/N=C/c2ccc(OCC(C)C)cc2)c1C do in these assays?
tim23-1 inh: 30; TIM10 inh: 44*; SKKanGAS inh: 8; tim10-1 inh: 17; NALP3 yeast inh: 25; TIM10 conf: 20

How did CC1(C(=O)OCC(=O)Nc2ccc3ccccc3c2)CC1(Cl)Cl (centres undefined) do in these assays?
tim23-1 inh: 43; TIM10 inh: 48*; SKKanGAS inh: -2; tim10-1 inh: 21; NALP3 yeast inh: 9; TIM10 conf: 32*

How did O=S(=O)(NCc1ccc2c(c1)OCO2)c1ccc2oc3ccccc3c2c1 do in these assays?
tim23-1 inh: 32; TIM10 inh: 49*; SKKanGAS inh: 22; tim10-1 inh: 22; NALP3 yeast inh: 4; TIM10 conf: 35*

What do the screens show for `O=C(C1CCCN(S(=O)(=O)c2ccc(Br)cc2)C1)N1CCOCC1` (centres undefined)?
tim23-1 inh: -7; TIM10 inh: 1; SKKanGAS inh: 10; tim10-1 inh: 2; NALP3 yeast inh: 20

What do the screens show for `Cc1ccsc1C(=O)OCC(=O)c1cc(C)n(C)c1C`?
tim23-1 inh: -4; TIM10 inh: -10; tim10-1 inh: -9; NALP3 yeast inh: 24

How did COCCn1c(C)cc(C(=O)COC(=O)c2c(C)nn(Cc3ccccc3)c2C)c1C do in these assays?
tim23-1 inh: 36; TIM10 inh: 41*; SKKanGAS inh: 0; tim10-1 inh: 31; NALP3 yeast inh: -3; TIM10 conf: 3

Results for COc1ccc(CCC(=O)N2CCN(c3ccc([N+](=O)[O-])cc3)CC2)cc1OC ?
tim23-1 inh: 9; TIM10 inh: 16; SKKanGAS inh: 0; tim10-1 inh: 20; NALP3 yeast inh: 29

How did Clc1ccc(Cn2ccc(-c3ccc4c(c3)OCO4)n2)cc1Cl do in these assays?
tim23-1 inh: 25; TIM10 inh: 40*; SKKanGAS inh: 42; tim10-1 inh: 26; NALP3 yeast inh: -25; TIM10 conf: 40*

What do the screens show for `CCOC(=O)c1cc(C#N)c(C)nc1N(CC)CC`?
tim23-1 inh: -2; TIM10 inh: -17; SKKanGAS inh: -1; tim10-1 inh: -12; NALP3 yeast inh: -6

Results for CC1CCN(C(=S)c2cn(Cc3ccc(F)cc3)c3ccccc23)CC1 ?
tim23-1 inh: 27; TIM10 inh: 55*; SKKanGAS inh: 16; tim10-1 inh: 36; NALP3 yeast inh: 20; TIM10 conf: 38*
